# Hit rate of the full screen: of about 69,000 compounds, about 1,000 (1.4%) showed an effect of 50% or more. Many of the other results were omitted from the sample, so strong results are more common in it than they were.
# Test system: Leishmania donovani
# Assay: Leishmania intramacrophage assay
# Format: functional, organism-based
# Set-up: scale not given: in the data most compounds retested in dose-response had high values
compound,measurement,setting,value
CN(C)C(=O)COCc1nn(C)c2c1CCN(Cc1ccco1)C2.O=C(O)C(F)(F)F,Percent Effect,"30.3 µM, […]",23.44%
O=C(NCC(F)F)c1ccc(S(=O)(=O)N2CCCC(O)C2)cc1 (configuration not stated),Percent Effect,"30.3 µM, […]",15.51%
CN(C)Cc1ccc(C(=O)N2CCCC(n3cccn3)C2)cc1 (configuration not stated),Percent Effect,"30.3 µM, […]",-1.565%
Cc1nn(C)c(N(C)C)c1CNC1CCc2c(Cl)cccc21.Cl (configuration not stated),Percent Effect,30 µM,34.54%
O=C([C@@H](O)Cc1ccccc1)N1CCCn2cncc2C1,Percent Effect,"30.3 µM, […]",13.9%
Cn1ccc(C(=O)Nc2nc(-c3ccc4c(c3)CCO4)cs2)cc1=O,Percent Effect,"30.3 µM, […]",32.33%
O=C(COc1ccccc1)N1C[C@@H]2COC[C@]2(COc2cccnc2)C1.O=C(O)C(F)(F)F,Percent Effect,"30.3 µM, […]",29.31%
O=C(O)C(F)(F)F.O=C(c1ccc(F)cc1)N1C[C@@H]2COC[C@]2(COc2cccnc2)C1,Percent Effect,"30.3 µM, […]",16.14%
O=C(O)C(F)(F)F.O=C(c1cc(C2CC2)on1)N1C[C@@H]2COC[C@]2(COc2cccnc2)C1,Percent Effect,"30.3 µM, […]",50.64%
CC(C)(C)c1cc(CN2C[C@H]3CC[C@@H]2CN(Cc2ccccn2)C3)n[nH]1,Percent Effect,"30.3 µM, […]",4.97%
CC(C)N(C)S(=O)(=O)N(Cc1cccs1)CC1CCCO1 (configuration not stated),Percent Effect,"30.3 µM, […]",-50.49%
CC(C)c1cc(NCc2csc(N(C)C)n2)nc(N)n1,Percent Effect,"30.3 µM, […]",41.43%
CC(C)c1cc(NCc2csc(C(C)C)n2)nc(N)n1,Percent Effect,"30.3 µM, […]",50.61%
CC(C)c1nc(CNc2ccc(CNS(C)(=O)=O)cc2)cs1,Percent Effect,"30.3 µM, […]",21.12%
Cn1cc(CN2CCCC23CCN(C(=O)c2ccccn2)CC3)cn1.O=C(O)C(F)(F)F,Percent Effect,"30.3 µM, […]",-2.86%
Cn1cc(CN2CCCC3(CCN(C(=O)c4cnccn4)C3)C2)cn1.O=C(O)C(F)(F)F.O=C(O)C(F)(F)F (configuration not stated),Percent Effect,"30.3 µM, […]",26.24%
Cn1cc(CN2CCC3(CCCN(Cc4ccccn4)C3)CC2)cn1,Percent Effect,"30 µM, 30.03 µM",51.96%
Cc1cccc(CN2CCC3(CCCN(Cc4cnn(C)c4)C3)C2)n1.O=C(O)C(F)(F)F.O=C(O)C(F)(F)F (configuration not stated),Percent Effect,"30.3 µM, […]",37.49%
O=C(O)C(F)(F)F.O=C(c1ccccn1)N1CCC2(CCCN(c3nncs3)C2)C1 (configuration not stated),Percent Effect,"30.3 µM, […]",54.23%
Cn1cc(CN2CCC3(CC2)CCN(Cc2ccccn2)CC3)cn1,Percent Effect,"30.3 µM, […]",-5.313%
Cn1cc(CN2CCCC3(CCN(C(=O)c4ccccn4)C3)C2)cn1.O=C(O)C(F)(F)F.O=C(O)C(F)(F)F.O=C(O)C(F)(F)F (configuration not stated),Percent Effect,"30.3 µM, […]",77.43%
O=C(O)C(F)(F)F.O=C(c1ccco1)N1CCCC2(CCN(c3nncs3)C2)C1 (configuration not stated),Percent Effect,"30.3 µM, […]",36.42%
Cc1cnc(C(=O)N2CCC3(CCCN(c4nncs4)C3)C2)cn1 (configuration not stated),Percent Effect,"30.3 µM, […]",29.83%
CCOc1ccc(NC(=O)N(C)Cc2cnn(C)c2)c(C)c1,Percent Effect,"30.3 µM, […]",28.5%
CC(C)N1CCO[C@H]2CN(C(=O)c3ccoc3)C[C@H]21.O=C(O)C(F)(F)F,Percent Effect,"30 µM, 30.03 µM",-20.99%
Cn1cnc2c1C(COCc1cccnc1)N(Cc1ccccn1)CC2 (configuration not stated),Percent Effect,"30 µM, 30.03 µM",6.459%
CC(C)(C)c1n[nH]c(C2CN(Cc3nnc(C4CCC4)o3)CCO2)n1 (configuration not stated),Percent Effect,30 µM,11.21%
CCN(C)c1ncnc2c1CCN(Cc1ccncc1)CC2.O=C(O)C(F)(F)F.O=C(O)C(F)(F)F.O=C(O)C(F)(F)F,Percent Effect,"30.3 µM, […]",31.79%
CCn1cc(CN(C)S(=O)(=O)c2ccccc2)cn1,Percent Effect,"30.3 µM, […]",11.15%
CCn1cc(CN(C)S(=O)(=O)c2ccc(Cl)cc2)cn1,Percent Effect,"30 µM, 30.03 µM",2.361%
CCn1cc(CN(C)S(=O)(=O)c2cnn(C)c2)cn1,Percent Effect,"30.3 µM, […]",50.44%
C[C@@H]1CN(Cc2ccoc2)C[C@]12CCN(CC(=O)N(C)C)C2=O.O=C(O)C(F)(F)F,Percent Effect,"30.3 µM, […]",1.993%
NC(=O)c1ccnc(N2CCCC(CO)(Cc3ccc(F)cc3)C2)c1 (configuration not stated),Percent Effect,"30.3 µM, […]",16.75%
O=S(=O)(CCCN1CCOC(Cn2cccn2)C1)c1ccccc1 (configuration not stated),Percent Effect,"30.3 µM, […]",8.687%
Cc1noc([C@H]2COC[C@H]3CN(C(=O)Cc4cccc(F)c4)C[C@H]32)n1,Percent Effect,"30.3 µM, […]",29.86%
Cc1noc(C)c1CN(C)C(=O)c1ccc(NC2CC2)nc1,Percent Effect,"30 µM, 30.03 µM",24.65%
Cc1noc(C)c1CN(C)C(=O)c1ccc(O)nc1,Percent Effect,30 µM,24.33%
Cc1noc(C)c1CN(C)C(=O)c1cnc(C2CC2)nc1O,Percent Effect,"30.3 µM, […]",65.78%
CSCC(=O)N1C[C@H]2CC[C@@H]1CN(Cc1ccccc1)C2,Percent Effect,"30 µM, 30.03 µM",50.94%
O=C(CSc1ccccc1)N1C[C@H]2CC[C@@H]1CN(Cc1ccncc1)C2,Percent Effect,"30.3 µM, […]",14.29%
CCOC(=O)N1C[C@H]2CC[C@@H]1CN(Cc1ccccc1)C2,Percent Effect,"30.3 µM, […]",27.53%
O=C(CSc1ncccn1)N1C[C@H]2CC[C@@H]1CN(Cc1ccncc1)C2,Percent Effect,"30 µM, 30.03 µM",54.88%
O=C(CSc1ccncc1)N1C[C@H]2CC[C@@H]1CN(Cc1cccnc1)C2,Percent Effect,"30 µM, 30.03 µM",35.98%
O=C(CC(F)(F)F)N1C[C@H]2CC[C@@H]1CN(Cc1ccccc1)C2,Percent Effect,"30.3 µM, […]",17.26%
[O-][S+](Cc1c(F)cccc1Cl)Cc1nnnn1C1CC1 (configuration not stated),Percent Effect,"30.3 µM, […]",-31.87%
COCCC(C)NC(=O)c1cc(Br)c2c(c1)OCCO2 (configuration not stated),Percent Effect,30 µM,12.78%
Cc1nc(COc2cccc(C#N)c2)no1,Percent Effect,"30 µM, 30.03 µM",-12.6%
Cc1n[nH]c(C2CN(CC(=O)NCCc3ccccc3C)CCO2)n1 (configuration not stated),Percent Effect,"30.3 µM, […]",-38.97%
CCCc1cncnc1N1CCC(NCc2ccc(O)cc2)CC1,Percent Effect,"30.3 µM, […]",-3.143%
CCCc1cncnc1N1CCC(NCc2cc3ccccc3[nH]2)CC1,Percent Effect,"30.3 µM, […]",84.37%
CCCc1cncnc1N1CCC(NCc2ccncc2)CC1,Percent Effect,"30.3 µM, […]",-13.54%
CC(=O)N1CCN(c2cc(C3CN(C(C)=O)CCO3)nc(C)n2)CC1 (configuration not stated),Percent Effect,"30.3 µM, […]",2.386%
CC(C)c1ccc(C#N)c(N2CC(C)(C)[C@@](C)(O)C2)n1,Percent Effect,"30.3 µM, […]",3.251%
Cc1cc(C)n(CC2CN(CCOc3ccccc3C#N)CCO2)n1 (configuration not stated),Percent Effect,30 µM,10.79%
CCn1ncc2c1C(COC)CN(c1ncc(F)cn1)C2.O=C(O)C(F)(F)F.O=C(O)C(F)(F)F (configuration not stated),Percent Effect,"30.3 µM, […]",50.28%
CCn1ncc2c1C(COC)CN(Cc1ccc(F)cc1)C2.O=C(O)C(F)(F)F.O=C(O)C(F)(F)F (configuration not stated),Percent Effect,"30.3 µM, […]",-25.2%
COCC1CN(c2ncc(F)cn2)Cc2cnn(C)c21.O=C(O)C(F)(F)F.O=C(O)C(F)(F)F (configuration not stated),Percent Effect,"30.3 µM, […]",22.2%
CN(C)C1COC2(CCN(S(=O)(=O)c3ccc(F)cc3)CC2)C1.O=C(O)C(F)(F)F (configuration not stated),Percent Effect,"30.3 µM, […]",52.86%
CCOC1COC2(CCN(S(=O)(=O)c3cccc(C)c3)CC2)C1 (configuration not stated),Percent Effect,"30.3 µM, […]",23.7%
Cc1cccc(S(=O)(=O)N2CCC3(CC2)CC(N(C)C)CO3)c1 (configuration not stated),Percent Effect,"30.3 µM, […]",50.39%
COC1COC2(CCN(S(=O)(=O)c3ccc(F)cc3)CC2)C1 (configuration not stated),Percent Effect,"30.3 µM, […]",5.953%
CCOC1COC2(CCN(S(=O)(=O)c3cccc(F)c3)CC2)C1 (configuration not stated),Percent Effect,"30 µM, 30.03 µM",-15.08%
CCOC1COC2(CCN(S(=O)(=O)c3ccc(F)cc3)CC2)C1 (configuration not stated),Percent Effect,"30.3 µM, […]",12.78%
CC(Oc1ccccc1C#N)C(=O)NC1CC1 (configuration not stated),Percent Effect,"30.3 µM, […]",8.957%
Cc1cnn(C2CN(c3nc(C)cc(N(C)C)n3)C2)c1,Percent Effect,"30.3 µM, […]",24.16%
CC1CCN(CC(=O)N(C)CCc2noc(C3CC3)n2)C1=O (configuration not stated),Percent Effect,"30.3 µM, […]",26.42%
CN(Cc1noc2c1CCCC2)C(=O)CN1C(=O)COc2ccccc21,Percent Effect,"30.3 µM, […]",18.25%
CN(CCc1noc(C2CC2)n1)C(=O)CN1C(=O)COc2ccccc21,Percent Effect,"30.3 µM, […]",99.57%
CC(C)Oc1ncccc1CNC(=O)c1ccccn1,Percent Effect,"30.3 µM, […]",-8.458%
CN(Cc1ccc(F)c(F)c1)Cc1cc2c(cc1Br)OCCO2,Percent Effect,"30.3 µM, […]",17.19%
c1coc(CNCC2Cn3nncc3CO2)c1 (configuration not stated),Percent Effect,"30.3 µM, […]",55.14%
Cc1ccc(CNCC2Cn3nncc3CO2)o1 (configuration not stated),Percent Effect,"30.3 µM, […]",8.133%
c1cc(CNCC2Cn3nncc3CO2)ccn1 (configuration not stated),Percent Effect,"30.3 µM, […]",1.96%
CCNc1ccnc(NCC2(N(C)C)CCOCC2)n1,Percent Effect,"30.3 µM, […]",31.76%
CCc1ncc(C(=O)N2CC(Oc3ccccc3Cl)C2)cn1,Percent Effect,"30.3 µM, […]",18.16%
COCCN1C[C@H]2CCN(C(=O)c3cc(C)on3)CC[C@H]2S1(=O)=O,Percent Effect,"30.3 µM, […]",-11.97%
Cc1ccc(CNC(=O)NCc2csc(C)n2)cn1,Percent Effect,"30 µM, 30.03 µM",22.66%
Cc1nnc2n1CCN(CCCS(=O)(=O)c1ccccc1)C2,Percent Effect,"30.3 µM, […]",27.12%
CN(C)c1ncnc2c1CCN(CC1CCOCC1)CC2.O=C(O)C(F)(F)F,Percent Effect,"30.3 µM, […]",3.553%
CCN(C)c1ncnc2c1CCN(CC1CCOC1)CC2.O=C(O)C(F)(F)F (configuration not stated),Percent Effect,"30.3 µM, […]",-1.105%
CCN(CC)c1ncnc2c1CCN(CC1CCOCC1)CC2.O=C(O)C(F)(F)F,Percent Effect,"30.3 µM, […]",50.25%
Cc1ccc(CN2CCn3c(CNS(C)(=O)=O)nnc3C2)s1,Percent Effect,"30.3 µM, […]",21.51%
COc1cc(OC)nc(N2CCC3(CC2)OCCCC3O)n1 (configuration not stated),Percent Effect,"30.3 µM, […]",12.31%
c1cc(-c2ccc(CN3CCCC4(CCNC4)C3)s2)[nH]n1 (configuration not stated),Percent Effect,"30.3 µM, […]",24.83%
Fc1cnccc1CN1CCCC2(CCN(c3ncccn3)CC2)C1.O=C(O)C(F)(F)F,Percent Effect,"30.3 µM, […]",6.498%
Cc1cc(Br)cnc1NCCN1CCC(N(C)C)CC1,Percent Effect,"30.3 µM, […]",96.65%
CC(NCCN1CCC(N(C)C)CC1)c1ccc(F)cc1N(C)C (configuration not stated),Percent Effect,"30.3 µM, […]",15.55%
CC(=O)N1CCN(CCNc2ncc(Br)cc2C)CC1,Percent Effect,"30.3 µM, […]",1.457%
CC(NCCN1CCC(N(C)C)CC1)c1ccc(Cl)s1 (configuration not stated),Percent Effect,"30.3 µM, […]",43.03%
Cc1cc(C(C)NCCN2CCC(N(C)C)CC2)c(C)s1 (configuration not stated),Percent Effect,"30.3 µM, […]",59.42%
COC1CCN(CCNc2ncc(Br)cc2C)CC1,Percent Effect,"30.3 µM, […]",-8.998%
COCCN1CCN(Cc2c(C3CCNCC3)[nH]c3ncccc23)CC1.Cl,Percent Effect,"30.3 µM, […]",15.04%
Cn1cc(CN2CCc3onc(C(=O)Nc4cccnc4)c3C2)cn1,Percent Effect,"30.3 µM, […]",24.89%
CC(C)(C)C(=O)N1CCC(c2cnc(-c3cn[nH]c3)cn2)CC1,Percent Effect,"30.3 µM, […]",-18.54%
COc1ccc(Cl)cc1CS(=O)(=O)Cc1nc(C)no1,Percent Effect,"30.3 µM, […]",60.61%
COc1ccc(Cl)cc1CS(=O)(=O)Cc1nc(C2CC2)no1,Percent Effect,"30.3 µM, […]",28.37%
COc1ccc(Cl)cc1CS(=O)(=O)Cc1noc(C)n1,Percent Effect,"30.3 µM, […]",34.45%
